This is an account of results in PubChem BioAssay (EPA / NIEHS).

Each structure is given as a SMILES string. Results filed as inconclusive are left out. Calls of active or inactive are those of the source. The calls were made as follows, unless noted: active = hit-call score of the fitted dose curve at least 0.9, where 1 is the maximum; inactive = score below 0.9.

Assay [1] is described as follows: Tanguay_ZF_120hpf_MO24: Oregon State University Tanguay Lab 24 Hour Post-fertilization zebrafish Assay for Mortality (AID 2284389). Summed up:
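Dechorionated wild-type zebrafish embryos, 1 per well, statically exposed from 6 hpf at 28C, 0.64% DMSO final. Mortality scored as binary present/absent at 24 hpf by brightfield microscopy, relative to DMSO.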

The nature of assay [2]: Tanguay_ZF_120hpf_DP24: Oregon State University Tanguay Lab 24 Hour Post-fertilization zebrafish Assay for Delayed Development (AID 2284390). Summed up: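 Dechorionated 5D wild-type zebrafish embryos exposed statically from 6 hpf, one per well, 0.64% DMSO final, 28 C, sealed and dark. Developmental progression scored at 24 hpf by brightfield as binary present/absent; dead embryos excluded.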

The nature of assay [3]: Tanguay_ZF_120hpf_CRAN: Oregon State University Tanguay Lab 120 Hour Post-fertilization zebrafish Assay for Craniofacial Malformation (AID 2284397). Summed up: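 Dechorionated Tropical 5D wild-type zebrafish embryos, one per well, were statically exposed from 6 to 120 hpf at 28C in 0.64% DMSO, with 5uM trimethyltin chloride as positive control. Craniofacial malformation was scored present/absent by brightfield microscopy, relative to DMSO.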

Assay [4] can be described thus: Tanguay_ZF_120hpf_AXIS: Oregon State University Tanguay Lab 120 Hour Post-fertilization zebrafish Assay for Axial Malformation (AID 2284398). Summed up:
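Dechorionated 5D wild-type zebrafish embryos exposed statically, one per well, from 6 to 120 hpf at 28C, 0.64% DMSO. Axial malformation scored as present/absent by brightfield microscopy at 120 hpf; dead embryos not scored.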

The nature of assay [5]: Tanguay_ZF_120hpf_MORT: Oregon State University Tanguay Lab 120 Hour Post-fertilization zebrafish Assay for Mortality (AID 2284399). Summed up:
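Dechorionated wild-type Tropical 5D zebrafish embryos, one per well from 6 hpf, static exposure to 120 hpf at 28C in sealed dark plates, 0.64% DMSO final. Mortality scored as binary by brightfield at 24 and 120 hpf.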

A short description of assay [6]: Tanguay_ZF_120hpf_EDEM: Oregon State University Tanguay Lab 120 Hour Post-fertilization zebrafish Assay for Edema Malformation (AID 2284400). Summed up:
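Dechorionated Tropical 5D wild-type embryos, one per well, statically exposed from 6 to 120 hpf at 28C in 0.64% DMSO. Edema scored present/absent by brightfield microscopy at 120 hpf; dead embryos not scored; fit versus DMSO.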

A short description of assay [7]: Tanguay_ZF_120hpf_BRN: Oregon State University Tanguay Lab 120 Hour Post-fertilization zebrafish Assay for Brain Region Malformation (AID 2284402). Summed up: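 Dechorionated wild-type Tropical 5D zebrafish embryos exposed statically from 6 to 120 hpf at 28C, one per well, 0.64% DMSO final. Brain malformation scored at 120 hpf by brightfield as present/absent; dead embryos not scored.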

The nature of assay [8]: Tanguay_ZF_120hpf_TCHR: Oregon State University Tanguay Lab 120 Hour Post-fertilization zebrafish Assay for Touch Responsive (AID 2284403). Summed up: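 Dechorionated Tropical 5D wild-type zebrafish embryos, one per well from 6 hpf, were statically exposed to 120 hpf at 28 °C (0.64% DMSO). Touch response was scored present/absent at 120 hpf and not scored in dead larvae.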

The nature of assay [9]: Tanguay_ZF_120hpf_ANY: Oregon State University Tanguay Lab 120 Hour Post-fertilization zebrafish Assay for Any Mortality and Malformation (AID 2284404). Summed up: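 Dechorionated Tropical 5D wild-type embryos, one per well from 6 hpf, static exposure in sealed, dark plates at 28C until 120 hpf, 0.64% DMSO final. Brightfield scoring of mortality and malformations as binary presence/absence, pooling 13 morphology endpoints.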

Assay [10] in a line: CCTE_Padilla_ZF_Score.Craniofacial: CCTE's 144 Hour Post-fertilization zebrafish Assay Score for Craniofacial Malformation, Padilla Lab (AID 2284405). Summed up:
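Wild-type zebrafish embryos (with chorions), one per well in 10% Hanks', were dosed at 6–8 hpf in sealed plates and kept at 26C. They were rinsed at 5 dpf. At 6 dpf two blinded assessors scored craniofacial malformations by brightfield stereomicroscopy.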

Assay [11] in a line: CCTE_Padilla_ZF_Score.Edema: CCTE's 144 Hour Post-fertilization zebrafish Assay Score for Edema Malformation, Padilla Lab (AID 2284406). Summed up: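 Wild-type zebrafish embryos, one per well in Hanks' solution, dosed at 6-8 hpf, sealed and reared at 26C on a 14:10 h cycle; rinsed on 5 dpf. At 6 dpf, blinded assessors scored edema by stereomicroscopy.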
Assay [12] can be described thus: CCTE_Padilla_ZF_Score.Spine: CCTE's 144 Hour Post-fertilization zebrafish Assay Score for Spine Malformation, Padilla Lab (AID 2284407). Summed up:
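Wild-type zebrafish embryos, one per well in Hanks' solution, dosed at 6–8 hpf in sealed plates at 26C, 14:10 h light:dark; rinsed at 5 dpf. Two blinded assessors scored spinal defects by stereomicroscopy at 6 dpf; fitted versus DMSO.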

A short description of assay [13]: CCTE_Padilla_ZF_Score.Swim_bladder: CCTE's 144 Hour Post-fertilization zebrafish Assay Score for Swim Bladder Malformation, Padilla Lab (AID 2284408). Summed up: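 Wild-type zebrafish embryos, one per well in 10% Hanks', dosed at 6–8 hpf, sealed, reared at 26C and rinsed at 5 dpf. Blinded assessors scored uninflated swim bladder by stereomicroscopy at 6 dpf, relative to DMSO.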

Assay [14] in a line: CCTE_Padilla_ZF_Score.Position: CCTE's 144 Hour Post-fertilization zebrafish Assay Score for Position, Padilla Lab (AID 2284409). Summed up:
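Wild-type zebrafish embryos (with chorions) exposed singly from 6–8 hpf in sealed wells of Hanks' solution at 26C, rinsed at 5 dpf. At 6 dpf, blinded assessors scored abnormal water-column position by brightfield stereomicroscopy, relative to DMSO.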

Assay [15] in a line: CCTE_Padilla_ZF_Score.Living: CCTE's 144 Hour Post-fertilization zebrafish Assay Score for Viability, Padilla Lab (AID 2284410).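 Also: larval death at 6 dpf judged by absent heartbeat or coagulation.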 Summed up: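 Wild-type zebrafish embryos were exposed singly from 6–8 hpf in sealed wells of Hanks' solution at 26C, then rinsed at 5 dpf. At 6 dpf, blinded assessors scored mortality (no heartbeat or coagulation) by stereomicroscopy, fitted against DMSO.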

In the next assay the test system is SERPINA7 (gene 6906). As to the kind of experiment: CCTE_GLTED_hTBG: CCTE's human Thyroxine-binding Globulin (TBG) Inhibition Assay, Great Lakes Toxicology and Ecology Division (GLTED) Lab (AID 2284343; active = hit-call score of the fitted dose curve at least 0.9, where 1 is the maximum;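 also: active chemicals lower fluorescence versus DMSO baseline by displacing probe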). Summed up: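 Measures how far test chemicals displace ANSA bound to purified human TBG. The read-out is fluorescence at 380 nm excitation and 475 nm emission, taken after 2 h of incubation.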

The subject of assay [16] is SRY-box transcription factor 17 (SOX17) Protein Expression, Deisenroth Lab, SOX17 (gene 64321). As to the kind of experiment: CCTE_Deisenroth_DEVTOX-GLR_legacy_Sox17: (Legacy) CCTE's DevTox GLR-Endo Assay Evaluation of SRY-box transcription factor 17 (SOX17) Protein Expression, Deisenroth Lab (AID 2284341). To be noted: actives raise or lower the signal. Summed up:
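RUES2-GLR human pluripotent cells differentiated toward endoderm for 48 h, dosed twice at 24 h intervals (1 nM–200 uM, 10 points). Imaging gives % SOX17+ cells (intensity >5x BMAD above pluripotent control median); bidirectional fit versus 0.2% DMSO.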

Assay [17] deals with SRY-box transcription factor 2 (SOX2) Protein Expression, Deisenroth Lab, SOX2 (gene 6657). Description: CCTE_Deisenroth_DEVTOX-GLR_legacy_Sox2: (Legacy) CCTE's DevTox GLR-Endo Assay Evaluation of SRY-box transcription factor 2 (SOX2) Protein Expression, Deisenroth Lab (AID 2284346). Summed up: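 hPSC RUES2-GLR, 384-well; 24 h seed → 48 h endoderm differentiation, 2 doses q24h, 1 nM–200 uM. Fix, nuclear dye, 5 fields/well. Sox2+ cells/cell count; cell positive if >5x BMAD over endoderm ctrl; gain direction vs DMSO.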

A short description of assay [18]: CCTE_Mundy_HCI_iCellGluta_NOG_NeuronCount: CCTE's Neurite Outgrowth Assay in iCellGluta cells for Neuron Count, Mundy Lab (AID 2284340; active = hit-call score of the fitted dose curve at least 0.9, where 1 is the maximum;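 also: cells fixed about 48 h after compound addition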). Summed up: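 Neuron count read by automated high-content imaging of Hoechst 33342 and betaIII-tubulin/Alexa Fluor-488 labelling in human iPSC glutamatergic neurons. Activity fitted relative to DMSO.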
The nature of assay [19]: CCTE_Mundy_HCI_iCellGluta_NOG_NeuriteCount: CCTE's Neurite Outgrowth Assay in iCellGluta cells for Neurite Count, Mundy Lab (AID 2284342; active = hit-call score of the fitted dose curve at least 0.9, where 1 is the maximum;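 also: chemical exposure about 48 hours starting 2 hours after plating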).

The term AC50 denotes the concentration giving half of the maximal activity seen.

`CN(CCO)S(=O)(=O)C(F)(F)C(F)(F)C(F)(F)C(F)(F)C(F)(F)C(F)(F)C(F)(F)C(F)(F)F`: the outcome in assay [1], in [2], in [5], in [7], in assay [10] and in [11] was inactive. Further, the molecule was called inactive in [12], in assay [13] and in assay [14]. For the same molecule, the AC50 is 29.5 µM (active) in [3]; 29.6 µM (active) in assay [4]; 29.6 µM (active) in assay [6]; 29.6 µM (active) in assay [8]; 28.9 µM (active) in assay [9]; 10.7 µM (active) in assay [15].

Turning to `CCCCCCCCCC=CCC1CC(=O)OC1=O` (centres undefined), in the assay on SERPINA7 (gene 6906), the AC50 is 60.7 µM (active).

Turning to `FC(OC(F)(F)C(F)(F)C(F)(F)F)C(F)(F)F` (centres undefined), the result in assay [10], in assay [11], in [12], in assay [13], in assay [14] and in assay [15] was inactive.

With `COC(=O)C(F)(F)C(F)(F)C(F)(F)C(F)(F)C(F)(F)F`, the result in assay [10], in [11], in assay [12], in assay [13], in assay [14] and in assay [15] was inactive.

Regarding `CCCCc1oc2ccccc2c1C(=O)c1cc(I)c(OCCN(CC)CC)c(I)c1`, the values for the concentration at half-maximal activity (AC50) in assay [16] and in assay [17] were 20.8 µM (active) and 29.9 µM (active), respectively.

As to `O=P(O)(O)CCC(F)(F)C(F)(F)C(F)(F)C(F)(F)C(F)(F)C(F)(F)F`, the molecule was called inactive in [18], in assay [19], in assay [1], in [2], in [3] and in [4]. Besides, the result in [5], in assay [6], in [7], in [8], in assay [9] and in assay [10] was inactive. The call in assay [12], in [13] and in assay [14] was inactive. Also, the values for the AC50 in assay [11] and in assay [15] were 23.9 µM (active) and 32.1 µM (active), respectively.

As to `O=CC(F)(F)C(F)(F)C(F)(F)C(F)F`, the molecule was called inactive in [10], in assay [11], in assay [12], in assay [13], in assay [14] and in assay [15].

Regarding `O=C1NS(=O)(=O)c2ccccc21`, the molecule was called inactive in assay [16] and in assay [17].

Turning to `C=CC(F)(F)C(F)(F)C(F)(F)C(F)(F)F`, the result in assay [10], in [11], in [12], in [13], in assay [14] and in assay [15] was inactive.

As for `O=C(F)C(F)(F)C(F)(F)C(F)(F)C(=O)F`, the result in [10], in assay [11], in [12], in [13], in assay [14] and in [15] was inactive.

In the case of `FC1(F)C=CC(F)(F)C1(F)F`, the result in assay [10], in assay [11], in assay [12], in assay [13], in [14] and in [15] was inactive.

Turning to `O=C1OC(=O)C(F)(F)C1(F)F`, the outcome in assay [10], in assay [11], in assay [12], in assay [13], in [14] and in assay [15] was inactive.

As to `O=C(O)CCC(F)(F)C(F)(F)C(F)(F)C(F)(F)C(F)(F)C(F)(F)F`, the molecule was classed as inactive in assay [10], in assay [11], in assay [12] and in assay [14]. Also, the AC50 in assay [13] was 10.4 µM (active); in assay [15], 22.2 µM (active).

In the case of `Cc1cc(Cc2cc(C)cc(C(C)(C)C)c2O)c(O)c(C(C)(C)C)c1`, in the assay with SERPINA7 (gene 6906), the AC50 is 2.6 µM (active).

Turning to `O=CC(F)(F)C(F)(F)C(F)(F)F`, the molecule was classed as inactive in assay [10], in [11], in assay [12], in [13], in assay [14] and in assay [15].

Take `OCC(F)(F)C(F)(F)C(F)(F)C(F)(F)C(F)(F)C(F)(F)C(F)(F)C(F)(F)C(F)(F)C(F)(F)C(F)(F)F`: the AC50 in [18] is 1.55 µM (active). The molecule was classed as inactive in assay [19], in assay [1], in assay [2], in [3], in assay [4] and in assay [5]. Moreover, the molecule was called inactive in assay [6], in assay [7], in [8], in [9], in assay [10] and in assay [11]. Besides, the call in [12], in assay [13], in assay [14] and in assay [15] was inactive.

Consider `O=C(c1ccccc1)c1ccccc1`, for which the AC50 in the assay on SERPINA7 (gene 6906) was 40.2 µM (active).

Turning to `CC(C)c1c(C(=O)Nc2ccccc2)c(-c2ccccc2)c(-c2ccc(F)cc2)n1CC[C@@H](O)C[C@@H](O)CC(=O)O`, the AC50 in assay [18] was 10.1 µM (active); in [19], 0.094 µM (active).

With `O=P(O)(O)CCC(F)(F)C(F)(F)C(F)(F)C(F)(F)C(F)(F)C(F)(F)C(F)(F)C(F)(F)F`, the call in assay [19], in assay [1], in [2], in assay [3], in [4] and in assay [5] was inactive. The molecule was classed as inactive in assay [6], in [7], in assay [8], in [9], in assay [10] and in assay [12]. Further, the AC50 was 95.6 µM (active) with SERPINA7 (gene 6906); 1.69 µM (active) in assay [11]; 10 µM (active) in assay [13]; 65.2 µM (active) in [14]; 11.8 µM (active) in [15].
